# Reference: PubChem BioAssay (NCATS)
# Values joined by “and” are separate entries in the source; they are usually repeats but may differ in a detail not shown here. Equal values may be shown once. Results filed as inconclusive are left out. A number with no mark means an inactive call. Active and inactive are the calls of the source. Unless noted, calls come from the whole dose curve; as a rule, active = well fitted curve in the direction sought with a large enough effect; inconclusive = small, poorly fitted or top-dose-only effect, or another doubt; inactive = no such curve, though single readings can be large; an effect the other way counts as inactive or inconclusive.
# Assays:
# astro = control astrocytes; test: Drug repurposing screens with cells derived from glioblastoma tumor samples (AID 1345199); details: viability, ATP luminescence, 48 h; series mostly up to 45.9 µM; note: nearly all actives have a fitted effect of over 40% in size; note: potency is the fitted concentration of half-maximal effect; for activity, negative = cell killing: % is set by controls: 0 for no effect and ±100 for the full control effect
# How it was run: (§1)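 Four patient lines of CD133+ GBM neurospheres were screened at several concentrations; hits were retested in those lines plus three slower-growing GBM lines, using 48-hour treatment and ATP-based viability.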
# [1] = P-glycoprotein substrates identified in KB-3-1 adenocarcinoma cell line, qHTS therapeutic library screen (AID 1346986); note: nearly all actives have a fitted effect of over 60% in size;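 note: potency is the fitted concentration of half-maximal effect; potency is for cytotoxicity meaning loss of cell viability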
# How it was run: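 Cells seeded 500/well in DMEM/10% FCS; compounds pinned in dose-response; 72 h incubation; CellTiter-Glo added, 5 min, luminescence. KB-8-5-11 run ±tariquidar to test reversal of P-gp resistance.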
# [2] = qHTS to identify inhibitors of the type 1 interferon - major histocompatibility complex class I in skeletal muscle: primary screen against the NCATS Mechanism Interrogation Plate v5.0 (MIPE) Libary (AID 1347411); note: nearly all actives have a fitted effect of over 65% in size; note: potency is the fitted concentration of half-maximal effect;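 for activity change, negative = inhibition: plate controls were vehicle for no effect and reference inhibitor for full effect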
# How it was run: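 Luminescence from HiBiT-tagged endogenous HLA-B*08:01 served as the MHC class I read-out. CRISPR-engineered C25cl48 human myoblasts received 4.0 ng/ml IFN-beta plus compound for 24 hrs, with an 11-point, 1:3 series topping at 46 uM final.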
# [3] = Drug repurposing screens with cells derived from glioblastoma tumor samples (AID 1345199); details: GBM patient neurospheres viability, ATP luminescence, 48 h; for Potency: tumour line A; note: potency is the fitted concentration of half-maximal effect; for activity, negative = cell killing: % is set by controls: 0 for no effect and ±100 for the full control effect; for all read-outs here: nearly all actives have a fitted effect of over 40% in size
# How it was run: as §1
# [4] = qHTS assay to identify inhibitors of the type 1 interferon - major histocompatibility complex class I in skeletal muscle: Counter screen cell viability and HiBit confirmation (AID 1347412); details: iHSKM muscle cells + IFN-b, HiBiT or CellTiter-Glo, 24 h; for Potency: HiBiT; for activity change, negative = inhibition: Viability, at 45.9 µM (top of the series); note: potency is the fitted concentration of half-maximal effect; for activity change, negative = inhibition: % is set by controls: 0 for no effect and ±100 for the full control effect; for all read-outs here: nearly all actives have a fitted effect of over 60% in size
# How it was run: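 Myoblasts (C25cl48, HLA-B HiBiT) seeded in medium without dexamethasone, IFN-b 4 ng/ml added except unstimulated columns; 1 hr later compounds pinned (12-pt 1:3, top 46 uM final). Incubated 24 hrs, lysed 10 min, luminescence measured.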
# [5] = target: Ubiquitin carboxyl-terminal hydrolase 1 (Homo sapiens) (UniProt O94782); test: Inhibitors of USP1/UAF1: Pilot qHTS (AID 504865);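 note: rhodamine fluorescence freed from ubiquitin-rhodamine substrate followed over time; top concentration of the series differs between compounds; % is set by controls: 0 for no effect and ±100 for the full control effect; nearly all actives have a fitted effect of over 35% in size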
# How it was run: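 Kinetic fluorescence assay: 1nM USP1/UAF1, 15 min compound preincubation, then 150nM Ub-Rho; 480/540 nm.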
# [6] = system: Zika virus NS2B-NS3 protease; test: Primary screen GU AMC qHTS for Zika virus inhibitors (AID 1347154);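 note: 0% = no-inhibitor control and -100% = no-enzyme control; nearly all actives have a fitted effect of over 70% in size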
# How it was run: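 Fluorogenic AMC-substrate cleavage by noncovalent NS2B-NS3 protease complex (25 nM, pH 8.0 Tris buffer with Tween 20) followed for 15 minutes at room temperature (~20% conversion). Percent inhibition from ex340/em450 signal change, fitted by 4-parameter Hill equation.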
# [7] = target: Luciferin 4-monooxygenase (Photinus pyralis) (UniProt P08659); test: Biochemical firefly luciferase enzyme assay for NPC (AID 624030);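 note: purified P. pyralis luciferase at 10 nM with luciferin and ATP substrate; 0% = DMSO and -100% = full luciferase inhibition by PTC124 control; nearly all actives have a fitted effect of over 70% in size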
# How it was run: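 Direct inhibition of firefly luciferase enzyme (10 nM final, 50 mM Tris Acetate) assessed by luminescence within 5 minutes. Percent activity scaled between DMSO and PTC124 positive control, with concentration-effect curves classified by fit quality and response.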
# [8] = target: Cytochrome P450 2D6 (Homo sapiens) (UniProt P10635); test: Cytochrome P450 family 2 subfamily D member 6 (CYP2D6) small molecule antagonists: luciferase biochemical (cell-free) qHTS assay (AID 1645840; active = well fitted curve in the direction sought with a large enough effect in the repeat runs; an effect the other way counts as inactive or inconclusive; note: nearly all actives have a fitted effect of over 55% in size; note: potency is the fitted concentration of half-maximal effect)
# How it was run: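 P450-Glo luminescent screen: recombinant CYP2D6 enzyme–proluciferin substrate mix preincubated with compound 10 min at room temperature, then NADPH regeneration added for 1 h at room temperature. Detection reagent added for 20 min; luciferin light read as relative luminescence units.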
# [9] = target: Cytochrome P450 2C9 (Homo sapiens) (UniProt P11712); test: Cytochrome P450 family 2 subfamily C member 9 (CYP2C9) small molecule antagonists: luciferase biochemical (cell-free) qHTS assay (AID 1645842; active = well fitted curve in the direction sought with a large enough effect in the repeat runs; an effect the other way counts as inactive or inconclusive; note: % is set by controls: 0 for no effect and ±100 for the full control effect; nearly all actives have a fitted effect of over 55% in size)
# How it was run: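 Luminescence, after 20 min with luciferin detection reagent, reflected CYP2C9 turnover during a 1 h NADPH-driven reaction at 37C. Enzyme-substrate mix contained 0.4% bovine serum albumin and was preincubated with compound 10 min at room temperature.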
# [10] = Primary qHTS for small molecule stabilizers of the endoplasmic reticulum resident proteome: Secreted ER Calcium Modulated Protein (SERCaMP) assay (AID 1508630); note: % is set by controls: 0 for no effect and ±100 for the full control effect
# How it was run: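 GLuc-SERCaMP-expressing SH-SY5Y cells, pretreated 16 h with compound, are challenged with thapsigargin to empty ER calcium stores; after 4 h, coelenterazine is added directly to the medium and luminescence is imaged.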
# [11] = at 45.9 µM (top of the series), tumour line B
# [12] = at 45.9 µM (top of the series), tumour line D
# [13] = at 46.1 µM (top of the series), tumour line C
# Sequence of Luciferin 4-monooxygenase (Photinus pyralis) (P08659 whole entry, looked up): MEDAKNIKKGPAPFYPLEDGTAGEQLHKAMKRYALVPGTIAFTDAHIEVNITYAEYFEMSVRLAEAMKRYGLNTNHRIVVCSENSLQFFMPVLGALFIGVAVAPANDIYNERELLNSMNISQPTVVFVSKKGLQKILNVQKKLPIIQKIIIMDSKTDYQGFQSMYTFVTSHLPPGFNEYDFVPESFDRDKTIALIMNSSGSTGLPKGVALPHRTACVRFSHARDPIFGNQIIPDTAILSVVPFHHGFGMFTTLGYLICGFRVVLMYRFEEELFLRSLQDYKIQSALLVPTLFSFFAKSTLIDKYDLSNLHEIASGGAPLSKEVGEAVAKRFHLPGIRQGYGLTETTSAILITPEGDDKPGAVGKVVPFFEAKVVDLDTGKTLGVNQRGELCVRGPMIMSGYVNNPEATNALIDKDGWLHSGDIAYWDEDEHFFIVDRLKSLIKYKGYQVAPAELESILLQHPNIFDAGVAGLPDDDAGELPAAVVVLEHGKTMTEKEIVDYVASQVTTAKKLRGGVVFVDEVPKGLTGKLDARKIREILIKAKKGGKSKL
# Sequence of Cytochrome P450 2D6 (Homo sapiens) (P10635 whole entry, looked up): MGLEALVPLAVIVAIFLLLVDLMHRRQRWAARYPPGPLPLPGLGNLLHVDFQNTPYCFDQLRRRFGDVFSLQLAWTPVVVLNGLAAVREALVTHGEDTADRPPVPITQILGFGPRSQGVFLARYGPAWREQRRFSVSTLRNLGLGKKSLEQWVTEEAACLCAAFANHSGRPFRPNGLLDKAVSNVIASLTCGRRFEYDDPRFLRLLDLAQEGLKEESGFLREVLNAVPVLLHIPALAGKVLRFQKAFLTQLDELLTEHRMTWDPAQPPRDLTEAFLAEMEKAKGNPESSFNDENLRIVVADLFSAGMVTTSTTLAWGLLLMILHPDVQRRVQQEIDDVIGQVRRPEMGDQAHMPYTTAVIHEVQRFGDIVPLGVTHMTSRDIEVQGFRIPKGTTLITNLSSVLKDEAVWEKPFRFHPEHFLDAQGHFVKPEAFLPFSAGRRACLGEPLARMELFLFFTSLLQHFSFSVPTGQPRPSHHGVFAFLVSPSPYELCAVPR
# Sequence of Cytochrome P450 2C9 (Homo sapiens) (P11712 whole entry, looked up): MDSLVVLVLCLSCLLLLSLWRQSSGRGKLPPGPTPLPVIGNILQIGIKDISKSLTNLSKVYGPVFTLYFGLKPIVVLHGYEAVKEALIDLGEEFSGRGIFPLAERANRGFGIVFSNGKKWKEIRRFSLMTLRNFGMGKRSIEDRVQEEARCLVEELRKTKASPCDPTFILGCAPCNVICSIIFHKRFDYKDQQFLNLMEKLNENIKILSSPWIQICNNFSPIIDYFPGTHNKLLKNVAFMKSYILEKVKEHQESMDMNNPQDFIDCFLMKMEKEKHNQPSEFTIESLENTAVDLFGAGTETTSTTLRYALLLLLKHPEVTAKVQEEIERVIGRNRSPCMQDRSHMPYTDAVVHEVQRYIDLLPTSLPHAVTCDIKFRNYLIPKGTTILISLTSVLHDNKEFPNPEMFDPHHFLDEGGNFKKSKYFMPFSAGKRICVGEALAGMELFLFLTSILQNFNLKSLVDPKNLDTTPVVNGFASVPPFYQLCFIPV
# Sequence of Ubiquitin carboxyl-terminal hydrolase 1 (Homo sapiens) (O94782 whole entry, looked up): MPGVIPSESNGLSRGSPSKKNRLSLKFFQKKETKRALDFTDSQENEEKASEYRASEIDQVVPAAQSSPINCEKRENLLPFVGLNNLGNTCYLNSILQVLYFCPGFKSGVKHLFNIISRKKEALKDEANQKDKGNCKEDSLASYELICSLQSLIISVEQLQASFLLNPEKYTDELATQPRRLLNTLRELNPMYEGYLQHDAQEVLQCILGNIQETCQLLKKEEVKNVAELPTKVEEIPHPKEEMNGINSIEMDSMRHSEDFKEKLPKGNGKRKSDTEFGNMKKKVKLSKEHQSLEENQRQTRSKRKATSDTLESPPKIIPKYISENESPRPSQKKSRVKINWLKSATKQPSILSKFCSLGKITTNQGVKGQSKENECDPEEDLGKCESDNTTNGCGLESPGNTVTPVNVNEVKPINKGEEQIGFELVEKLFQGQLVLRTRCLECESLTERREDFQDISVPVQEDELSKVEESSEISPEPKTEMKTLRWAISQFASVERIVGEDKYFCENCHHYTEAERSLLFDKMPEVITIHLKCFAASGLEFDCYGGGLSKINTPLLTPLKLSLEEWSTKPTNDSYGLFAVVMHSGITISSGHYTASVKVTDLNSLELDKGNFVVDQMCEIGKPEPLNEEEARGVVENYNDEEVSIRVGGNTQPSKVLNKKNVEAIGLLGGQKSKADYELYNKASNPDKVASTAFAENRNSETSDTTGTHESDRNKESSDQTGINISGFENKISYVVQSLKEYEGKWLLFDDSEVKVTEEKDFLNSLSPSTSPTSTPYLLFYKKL
compound,measurement,setting,value
CC[C@@]1(O)C[C@H](O[C@H]2C[C@H](N(C)C)[C@H](O[C@H]3C[C@H](O)[C@H](O[C@H]4CCC(=O)[C@H](C)O4)[C@H](C)O3)[C@H](C)O2)c2c(cc3c(c2O)C(=O)c2c(O)cccc2C3=O)[C@H]1C(=O)OC,Potency,astro,447 nM (active)
CNS(=O)(=O)c1ccc2c(c1)/C(=C/c1[nH]c3c(c1CCCN1CCN(C)CC1)CCCC3)C(=O)N2,Potency,[1],inactive
same,Potency,[2],20.8 µM (active)
C[N+]1(C)CCN(CC(O)(c2ccccc2)C2CCCCC2)CC1 (stereo not given),"activity, negative = cell killing",[3]; [11],4.18%
same,"activity, negative = cell killing",[3]; [12],-11.4%
same,"activity, negative = cell killing",[3]; [13],3.68%
same,Potency,astro,inactive
COC(=O)[C@]12CCC(C)(C)C[C@@H]1[C@@H]1C(=O)C=C3[C@]4(C)C=C(C#N)C(=O)C(C)(C)[C@@H]4CC[C@@]3(C)[C@]1(C)CC2,Potency,[1],1.46 µM (active)
C=CC(=O)Nc1cccc(C)c1Nc1ncc2cc(-c3c(Cl)c(OC)cc(OC)c3Cl)ccc2n1,Potency,[1],14.6 µM (active)
same,Potency,[2],11.7 µM (active)
same,Potency,[4],15.7 µM (active)
same,"activity change, negative = inhibition",[4],1.08%
NCCNCCN,"activity, negative = cell killing",[3]; [11],-28%
same,Potency,[3],28.2 µM (active)
same,Potency,astro,inactive
COc1c(Nc2ncc(Cl)c(N[C@H]3[C@H](C(N)=O)[C@@H]4C=C[C@@H]3C4)n2)ccc2c1CCC(N1CCOCC1)CC2 (stereo not given in full),Potency,[1],6.51 µM (active)
same,Potency,[2],inactive
COc1cc(OC)cc(N(CCNC(C)C)c2ccc3ncc(-c4cnn(C)c4)nc3c2)c1,Potency,[1],10.3 µM (active)
same,Potency,[2],13.1 µM (active)
same,Potency,[4],17.6 µM (active)
CN(C)Cc1cccc(N=C(c2ccccc2)c2c(O)[nH]c3cc(C(N)=O)ccc23)c1,Potency,[1],inactive
same,Potency,[2],inactive
O=C(O)c1ccc2c3c1cccc3c(=O)n1c3ccccc3nc21,Potency,[5],inactive
same,Potency,[1],inactive
same,Potency,[6],inactive
CN1CCC(c2c(O)cc(O)c3c(=O)cc(-c4ccccc4Cl)oc23)C1CO (stereo not given),Potency,[1],0.92 µM (active)
same,Potency,[2],0.739 µM (active)
same,Potency,[4],0.787 µM (active)
same,"activity change, negative = inhibition",[4],-2.93%
N[C@@H](C(=O)N[C@@H]1C(=O)N2C(C(=O)O)=C(CSc3cn[nH]n3)CS[C@H]12)c1ccc(O)cc1,"activity, negative = cell killing",[3]; [11],-1.12%
same,"activity, negative = cell killing",[3]; [12],-13.1%
same,"activity, negative = cell killing",[3]; [13],10.5%
same,Potency,astro,inactive
CN(CC(=O)N1CCOCC1)Cc1c(Cl)cccc1NC(=O)c1ccccc1,Potency,[7],inactive
same,"activity, negative = cell killing",[3]; [11],-3.67%
same,"activity, negative = cell killing",[3]; [12],-22.4%
same,"activity, negative = cell killing",[3]; [13],-9.11%
same,Potency,[3],35.5 µM (active)
same,Potency,astro,inactive
CS(=O)(=O)CCNCc1nc(-c2ccc3ncnc(Nc4ccc(OCc5cccc(F)c5)c(Cl)c4)c3c2)cs1,"activity change, negative = cytotoxicity",[1],4.91% [at 9.29 µM]
same,Potency,[6],inactive
CCCCCCCC[N+](C)(C)CCCCCCCC,Potency,[7],inactive
same,Potency,[8],0.674 µM (active)
same,Potency,[9],inactive
same,Potency,astro,20 µM (active) and 12.6 µM (active)
CCC(=O)O[C@H]1CC[C@H]2[C@@H]3CCc4cc(O)ccc4[C@H]3CC[C@]12C,Potency,astro,12600 nM (active)
C=CC(=O)c1ccc2ccccc2c1,Potency,[1],inactive
same,Potency,[6],inactive
same,Potency,[10],inactive
Cc1[nH]c(/C=C2\C(=O)Nc3ccccc32)c(C)c1CCC(=O)O,Potency,[1],inactive
same,Potency,[8],inactive
same,Potency,[9],inactive
Cc1cn(C2OC(CO)C(O)C2F)c(=O)[nH]c1=O (stereo not given),Potency,[1],inactive
O=C(NOCCO)c1ccc2cncn2c1Nc1ccc(I)cc1F,Potency,[1],inactive
same,Potency,[2],inactive
